Reference: PubChem BioAssay AID651812 (National Center for Advancing Translational Sciences (NCATS), 2012)
The whole screen tested about 2,100 compounds, of which about 650 (31%) were called active. Inconclusive results (about 16%) are left out. The call rests on the fitted dose curve; in most records, active means well fitted inhibition curve with a large enough effect; inconclusive means small, poorly fitted or top-dose-only effect; inactive means flat fitted curve, though single readings scatter. This is one part of the list. Where a call stands in place of a potency, no number is given.

Experiment: qHTS for inhibitors of Vif-A3G interactions: Cherry picks; further: nearly all actives have a fitted effect of over 80% in size
Settings: HeLa A3G-eYFP + Vif (tagged APOBEC3G with the HIV-1 protein that degrades it), 24 h; Potency: eYFP fluorescence increase; series mostly up to 36.9 µM
Summary of the method: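 HeLa cells stably expressing A3G-eYFP and Vif, cultured overnight then exposed to compounds at several concentrations for 24 hours at 37 C, 5% CO2; cellular yellow fluorescence (488 nm ex, 500-530 nm em) imaged on Acumen, MG132 positive control.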
Potency means the concentration at half of the fitted maximal effect.

Compound	Potency
CCn1c(O)c(/C=N/NC(=O)c2ccncc2)c(=O)n(CC)c1=S	inactive
Cc1ccc(NC(=O)c2c(C)nc3sc(C(=O)NC4CCCC4)c(N)c3c2-c2ccco2)c(C)c1	20.6 µM (active)
COc1ccc(NC(=O)/C(C#N)=C/C=C/c2ccco2)cc1	inactive
O=C(NCC1CCCO1)c1nn2c(C(F)(F)F)cc(-c3cc(Br)cs3)nc2c1Br (configuration not stated)	13 µM (active)
O=Nc1ccc(O)c2ncccc12	inactive
C=CCn1c(O)c(N=NC(=O)CNC(=O)c2ccco2)c2ccccc21	inactive
Cc1cc(OCC(=O)Nc2nnc(C3CC3)s2)ccc1Cl	inactive
CCCN1CCC(=NNc2ccc(S(=O)(=O)N3CCOCC3)cc2[N+](=O)[O-])CC1	inactive
C(=C\c1c[nH]c2ccccc12)/c1nccc2ccccc12	14.6 µM (active)
COc1ccc(N2C(=O)CC(Sc3nc(C)c4c(n3)CCCC4)C2=O)cc1 (configuration not stated)	inactive
c1ccc(N=Nc2ccc3cccccc2-3)cc1	inactive
Cc1cc(C)cc(C(=O)N2CC(=O)Nc3ccccc32)c1	inactive
Cc1ccccc1OCC(=O)N/N=C/c1ccc(N(C)C)cc1	inactive
CCN(CC)c1ccc2cc(-c3nc4sc5c(c4c(=O)[nH]3)CCC(C(C)(C)C)C5)c(=O)oc2c1 (configuration not stated)	inactive
COc1ccc2oc(=Nc3ccccc3)c(-c3nc4ccccc4[nH]3)cc2c1	inactive
Cc1cc(C(=O)N/N=C/c2ccc3c(c2)OCO3)c2ccccc2n1	inactive
CCOC(=O)c1ccc(NC(=S)NC(=O)C2CCCC2)cc1	inactive
CCN(CC)CCCNc1ccc2ncn3c4ccc(O)cc4c(=O)c1c23	18.4 µM (active)
c1ccc2c(c1)nc(N1CCOCC1)c1nnnn12	inactive
CCOC(=O)Cc1csc(NC(=O)c2sc3nc4c(C)cc(C)cc4cc3c2N)n1	20.6 µM (active)
COc1cccc(OCc2nc3ncc(Br)cc3[nH]2)c1	inactive
c1ccc(-c2nccc(-c3ccc4c(c3)OCO4)n2)cc1	inactive
CC(NC(=O)/C(C#N)=C/c1ccc([N+](=O)[O-])o1)c1ccccc1 (configuration not stated)	16.4 µM (active)

Compound	Potency
Cc1ccnc(NC(=S)NC(=O)/C=C/c2ccco2)c1	inactive
O=c1c[n+]([O-])c2ccccc2n1OCc1c(F)cccc1F	inactive
Cn1c2ccccc2c2ccc3c(c21)C(=O)C=CC3=O	inactive
CN1C2CCC1/C(=C/c1cccn1C)C(=O)/C2=C\c1cccn1C	18.4 µM (active)
CC(=O)/C(N=Nc1cc(C)ccc1O)=C(\C)O	16.4 µM (active)
O=C(Nc1cc(Cl)ccc1-n1cncn1)c1ccc([N+](=O)[O-])s1	15.8 µM (active)
N#CC1=C(N)Oc2cc(N)ccc2C1c1cccc(F)c1 (configuration not stated)	inactive
CCN1/C(=C\C=C(C(C)=O)C(C)=O)Sc2ccccc21	20.6 µM (active)
CCN(CC)c1ccc(/C=c2/sc3nnc(-c4ccccc4C)n3c2=O)cc1	25.9 µM (active)
COC(=O)C1C2CC3c4[nH]c5cc(OC)ccc5c4CCN3CC2CC(OC2CCCCO2)C1OC (configuration not stated)	20.6 µM (active)
CCOC(=O)c1ccc(NC(=O)CSc2nc(-c3ccc(OC)cc3)cc(C(F)(F)F)c2C#N)cc1	20.6 µM (active)
CCOC(=O)c1c(-c2ccc(OC)cc2)csc1/N=C/C1=C(O)CCCC1=O	inactive
Cc1cc(=O)oc2cc(OCC(=O)N3c4ccccc4CC3C)ccc12 (configuration not stated)	inactive
Cc1cc(C)c2cc3c(N)c(C(=O)Nc4c(C)[nH]c(=O)[nH]c4=O)sc3nc2c1	18.4 µM (active)
CCOC(=O)c1[nH]c(C)c(C(=O)Nc2cc(OC)ccc2OC)c1C	inactive
CCOCCC(=O)Nc1ccc2c(c1)c(=O)n(C)n2C/C=C/c1ccccc1	inactive
COc1cc(/C=C/C(=O)c2ccc(O)cc2)ccc1OCC#N	inactive
COc1cc(C2C(C#N)=C(N)Oc3cc(O)ccc32)cc2c1OCO2 (configuration not stated)	inactive
Oc1ccccc1-c1nc(NCc2ccccc2)c2ccccc2n1	20.6 µM (active)
O=c1c(Cl)c2oc3ccccc3nc-2c2ccccc12	18.4 µM (active)
COc1ccc2oc(=O)c(-c3nc4ccccc4o3)cc2c1	20.6 µM (active)
O=C(Nc1nc(NC(=O)c2ccco2)n(-c2ccccc2)n1)c1ccccc1	inactive
CCS(=O)(=O)c1nn2c(N)c(/C=C3/C=CC(=O)C(OC)=C3)c(=O)nc2s1	inactive

Compound	Potency
CCOC(=O)COn1c(=O)c(-c2ccc(Br)cc2)[n+]([O-])c2ccccc21	inactive
Cc1ccc2nc(-c3ccccn3)c(Nc3ccccc3C)n2c1	inactive
CCOc1ccccc1Nc1nnc(-c2cc3cc(Cl)ccc3oc2=O)s1	inactive
CCOC(=O)c1c(C)[nH]c(C(=O)N/N=C/c2cccc(OC)c2)c1C	inactive
CC1(C)Cc2nc3sc4c(SCC(=O)NCc5ccco5)ncnc4c3cc2CO1	inactive
Cc1ccsc1/C=N\NC(=O)c1n[nH]c2c1CCC2	inactive
COC(=O)c1sc(N)c(C(=O)OC)c1COC(=O)c1c(C)noc1C	inactive
CCC(C)[C@H](NC(=O)N1CC(=O)Nc2ccccc21)C(=O)Nc1ccccc1C (some centres not stated)	inactive
Cc1ccc(/C=C/c2ccc(N(C)C)cc2)[n+](C)c1	14 µM (active)
C/C(=N\NC(=S)NC(C)C)c1ccc(C(C)(C)C)cc1	inactive
O=[N+]([O-])c1ccc(N2CCN(Cc3ccccc3)CC2)c2c1no[n+]2[O-]	15.8 µM (active)
CCOC(=O)C1=C(Cc2ccc(Cl)cc2)C(=O)c2ccccc2C1=O	16.4 µM (active)
CCC(C)Sc1cccc(-c2nc3cc(C)ccn3c2NC2CCCCC2)c1 (configuration not stated)	inactive
O=C(Nc1nc2c(F)cccc2s1)c1ccc([N+](=O)[O-])o1	inactive
CCCNC(=O)c1ccccc1NC(=O)c1ccc2c(c1)NC(=O)C(C)S2 (configuration not stated)	inactive
Cc1csc(NC(=O)CCC(=O)N(CC(=O)NC2CCCC2)Cc2ccccc2)n1	inactive
CN(C)c1ccc(/C=C/c2nc3ccccc3c(=O)n2CCO)cc1	18.4 µM (active)
CCCSc1ncc(Cl)c(C(=O)Nc2sc3c(c2C(N)=O)CCCC3)n1	11.6 µM (active)
CC(=O)Nc1cccc(-c2ccnc3c2CC(C)(C(=O)NCc2cccs2)O3)c1 (configuration not stated)	inactive
N#C/C(=C\c1ccc(-c2ccc(C(=O)O)cc2)o1)c1nc2ccccc2[nH]1	4.61 µM (active)
CCNc1ccc(Br)cc(C(=O)/C=C/c2ccc3c(c2)OCO3)c1=O	18.4 µM (active)
